Measured values as given in PubChem BioAssay AID743313 (Broad Institute, 2014).
Activity calls are given as the source filed them.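 The calls were made as follows: active = cell killing with a fitted half-maximal concentration no more than twice the top valid dose used; inconclusive = flat curve with a moderate signal drop, or poor fit; inactive = the rest.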

experiment: loss of HepG2 viability via ATP – cell-based, plate reader, dry powder, set 7, cytotoxicity control, dose response (AID 743313); conditions: ATP luminescence (CellTiter-Glo), 72 h; series mostly up to 26 µM; activity change, negative = cytotoxicity: at the top concentration

Compound	activity change, negative = cytotoxicity	outcome
COCc1nc2ccccc2n1CCOc1ccc(C(C)(C)C)cc1	-11.4% (inactive)	–
CC(C)(C)c1ccc(OCCn2cnc3ccccc32)cc1	-14.3% (inactive)	–
Fc1ccc2c(c1)[nH]c(=S)n2CCOc1ccccc1	–	inactive
S=c1[nH]c2ccccc2n1CCOc1ccccc1Cl	-11.6% (inactive)	–
CSc1nc2ccccc2n1CCOc1cc(C)ccc1C(C)C	-10.2% (inactive)	–
